# PubChem BioAssay (NCI)
# The panel holds about 83,000 compounds, 20% with a hit somewhere; the sample as a whole holds those more often.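 Step 1: grow cells in 96-well plates. Step 2: add test compound at a single concentration. Step 3: incubate 48 h. Step 4: record percent growth.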 Calls of active or inactive are those of the source. Rule for the calls: active = growth percent below 10; inactive = the rest.
# Tested on: K-562 leukemia
# Assay: NCI-60 one-dose screen, 48 h (100 = growth as untreated, 0 = no growth, -100 = all killed)
# Settings: 10 µM unless noted
row,Compound,growth
1,CCOC(=O)CC1CSC(Nc2ccccc2)=N1 (stereo unspecified),96.4% (inactive)
2,O=S(=O)(Nc1cc(Sc2cccc3cccnc23)c(O)c2ccccc12)c1ccccc1,-16.8% (active)
3,COc1ccc(C(=O)c2cc3c(N)c(C(=O)Nc4ccccc4)sc3nc2C)cc1,8.08% (active)
4,N=c1c(S(=O)(=O)c2ccccc2)cc2c(=O)n3ccccc3nc2n1CC1CCCO1 (stereo unspecified),113% (inactive)
5,CC(C)(C)c1cc(Cl)c(O)c(CNCCO)c1,102% (inactive)
6,CCN(CC)CCN1C(=O)c2c(c(C)c3c(oc4ccc(O)cc43)c2C)C1=O,6.29% (active)
7,Fc1cccc(-c2ccc3c(c2)C2(CCNCC2)CN3)c1,92.6% (inactive)
8,C=CC(=O)Nc1ccc(Oc2nccc(Nc3nnc(-c4ccc(C)cc4)s3)n2)cc1,29.4% (inactive)
9,NC1(CO)COC(c2ccccc2)OC1 (stereo unspecified),89.5% (inactive)
10,CCNc1ccc(-c2nc3ccccc3n3cccc23)cc1,67.6% (inactive)
11,CC[N+]1(CC)CC[N+]2(CCCC(C)CC2)CC1 (stereo unspecified),107% (inactive)
12,N=C(N)c1ccc(-c2ccc(-c3ccccc3)s2)cc1,1.35% (active)
13,O=C(CSc1nc(-c2ccccc2)cc(=O)[nH]1)Nc1nc(-c2ccccc2)cs1,87.7% (inactive)
14,Cc1nnc(-c2ccc3c(c2)nc(/C=C/c2ccccc2)n3C2CCCCC2)o1,45.9% (inactive)
15,O=S(=O)(NCCNc1nccc(-c2c(-c3ccc(F)c(O)c3)nc3sccn23)n1)c1ccc(F)cc1,14.7% (inactive)
16,CCN(CC)CCCN1C(=O)c2c(c(C)c3c(oc4ccc(O)cc43)c2C)C1=O,3.9% (active)
